Results as given in PubChem BioAssay AID1159580 (chemical genetic matrix, 2015).
Screen size: about 5,500 compounds; about 2,000 (36%) were called active. Another 18% or so got no clear call; they are omitted. Cut-off read from the data, not from the text of the source: active = normalized growth mostly below about 0.91 (no sharp cut-off); inconclusive = no clear call, values can overlap the other calls; inactive = mostly above about 0.92. The list shows a part of the results.

Test: chemical genetic growth profiling, strain panel (AID 1159580);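 note: tested at 20 µM; growth read once vehicle control cultures reached saturation at 30 °C; 1 = growth at the plate median or of vehicle wells; lower values mean less growth of the strain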
Conditions: growth OD

Measured: normalized growth

CCCCCN=C(N)N/N=C\c1c[nH]c2ccc(OC)cc12
inactive: S. cerevisiae deletion strains, locus YJR043C, strain POL32, active compounds read low 0.989 | S. cerevisiae deletion strains, locus YJR075W, strain HOC1, active compounds read low 0.996 | S. cerevisiae deletion strains, locus YKL009W, strain mrt4, active compounds read low 0.974 | S. cerevisiae deletion strains, locus YKL068W, active compounds read low 0.993 | S. cerevisiae deletion strains, locus YKL085W, strain MDH1 (second series), active compounds read low 0.956 | S. cerevisiae deletion strains, locus YKL085W, strain MDH1, active compounds read low 0.956 | S. cerevisiae deletion strains, locus YKL160W, strain elf1, active compounds read low 1.01 | S. cerevisiae deletion strains, locus YKL190W, strain CNB1, active compounds read low 1.01 | S. cerevisiae deletion strains, locus YKR001C, strain vps1, active compounds read low 1.03 | S. cerevisiae deletion strains, locus YKR026C, strain gcn3, active compounds read low 1.01 | S. cerevisiae deletion strains, locus YKR091W, strain srl3, active compounds read low 0.992 | S. cerevisiae deletion strains, locus YLL001W, strain dnm1, active compounds read low 1.01 | S. cerevisiae deletion strains, locus YLL026W, active compounds read low 1.01 | S. cerevisiae deletion strains, locus YLL041C, strain sdh2, active compounds read low 1 | S. cerevisiae deletion strains, locus YLR027C, strain aat2, active compounds read low 1 | S. cerevisiae deletion strains, locus YLR039C, strain RIC1, active compounds read low 1.08 | S. cerevisiae deletion strains, locus YLR058C, strain SHM2, active compounds read low 0.99 | S. cerevisiae deletion strains, locus YLR102C, strain apc9, active compounds read low 1.02 | S. cerevisiae deletion strains, locus YLR221C, strain rsa3, active compounds read low 0.986 | S. cerevisiae deletion strains, locus YLR258W, strain gsy2, active compounds read low 0.995 | S. cerevisiae deletion strains, locus YLR262C, strain YPT6 (second series), active compounds read low 1.04 | S. cerevisiae deletion strains, locus YLR262C, strain YPT6, active compounds read low 1.01 | S. cerevisiae deletion strains, locus YLR268W, strain sec22, active compounds read low 0.998 | S. cerevisiae deletion strains, locus YLR320W, strain mms22, active compounds read low 0.98 | S. cerevisiae deletion strains, locus YLR330W, strain CHS5, active compounds read low 1.01 | S. cerevisiae deletion strains, locus YLR342W, strain FKS1 (second series), active compounds read low 0.989 | S. cerevisiae deletion strains, locus YLR342W, strain FKS1, active compounds read low 1.01 | S. cerevisiae deletion strains, locus YLR357W, strain rsc2, active compounds read low 0.975 | S. cerevisiae deletion strains, locus YLR370C, strain arc18, active compounds read low 1 | S. cerevisiae deletion strains, locus YLR371W, strain rom2, active compounds read low 1.03 | S. cerevisiae deletion strains, locus YLR384C, strain iki3, active compounds read low 1.02 | S. cerevisiae deletion strains, locus YLR418C, strain cdc73, active compounds read low 0.993 | S. cerevisiae deletion strains, locus YML016C, strain PPZ1, active compounds read low 1 | S. cerevisiae deletion strains, locus YML032C, strain rad52, active compounds read low 1.02 | S. cerevisiae deletion strains, locus YML120C, strain ndi1, active compounds read low 1.01 | S. cerevisiae deletion strains, locus YML124C, strain tub3, active compounds read low 1.02 | S. cerevisiae deletion strains, locus YMR058W, strain fet3, active compounds read low 1.01 | S. cerevisiae deletion strains, locus YMR078C, strain ctf18, active compounds read low 1.03 | S. cerevisiae deletion strains, locus YMR125W, strain sto1, active compounds read low 0.979 | S. cerevisiae deletion strains, locus YMR129W, active compounds read low 1.01 | S. cerevisiae deletion strains, locus YMR205C, strain PFK2, active compounds read low 0.994 | S. cerevisiae deletion strains, locus YMR223W, strain ubp8, active compounds read low 1.01 | S. cerevisiae deletion strains, locus YMR231W, strain pep5, active compounds read low 1.02 | S. cerevisiae deletion strains, locus YMR263W, strain SAP30, active compounds read low 1.01 | S. cerevisiae deletion strains, locus YMR307W, strain GAS1, active compounds read low 0.973 | S. cerevisiae deletion strains, locus YNL067W, strain RPL9B, active compounds read low 0.998 | S. cerevisiae deletion strains, locus YNL071W, strain lat1, active compounds read low 1 | S. cerevisiae deletion strains, locus YNL128W, strain TEP1, active compounds read low 0.995 | S. cerevisiae deletion strains, locus YNL153C, strain GIM3, active compounds read low 1 | S. cerevisiae deletion strains, locus YNL209W, strain ssb2, active compounds read low 1 | S. cerevisiae deletion strains, locus YNL233W, strain BNI4, active compounds read low 0.985 | S. cerevisiae deletion strains, locus YNL248C, strain rpa49, active compounds read low 0.991 | S. cerevisiae deletion strains, locus YNL250W, strain rad50, active compounds read low 1.02 | S. cerevisiae deletion strains, locus YNL271C, strain bni1, active compounds read low 1.02 | S. cerevisiae deletion strains, locus YNL298W, strain CLA4, active compounds read low 1.02 | S. cerevisiae deletion strains, locus YNL307C, strain MCK1, active compounds read low 1.04 | S. cerevisiae deletion strains, locus YNL322C, strain KRE1 (second series), active compounds read low 1.02 | S. cerevisiae deletion strains, locus YNL322C, strain KRE1, active compounds read low 1 | S. cerevisiae deletion strains, locus YNR049C, strain mso1, active compounds read low 1.01 | S. cerevisiae deletion strains, locus YNR052C, strain pop2, active compounds read low 1.03 | S. cerevisiae deletion strains, locus YOL006C, strain TOP1, active compounds read low 0.995 | S. cerevisiae deletion strains, locus YOL012C, strain htz1 1.66 | S. cerevisiae deletion strains, locus YOL147C, strain pex11, active compounds read low 1.03 | S. cerevisiae deletion strains, locus YOR001W, strain rrp6, active compounds read low 0.995 | S. cerevisiae deletion strains, locus YOR061W, strain CKA2, active compounds read low 0.995 | S. cerevisiae deletion strains, locus YOR069W, strain VPS5, active compounds read low 1.01 | S. cerevisiae deletion strains, locus YOR070C, strain gyp1, active compounds read low 1 | S. cerevisiae deletion strains, locus YOR080W, strain dia2, active compounds read low 1 | S. cerevisiae deletion strains, locus YOR083W, strain WHI5, active compounds read low 0.991 | S. cerevisiae deletion strains, locus YOR106W, strain vam3, active compounds read low 0.995 | S. cerevisiae deletion strains, locus YOR136W, strain idh2, active compounds read low 1.03 | S. cerevisiae deletion strains, locus YOR144C, strain elg1, active compounds read low 1.01 | S. cerevisiae deletion strains, locus YOR184W, strain ser1, active compounds read low 1.02 | S. cerevisiae deletion strains, locus YOR265W, strain rbl2, active compounds read low 1.01 | S. cerevisiae deletion strains, locus YOR270C, strain vph1, active compounds read low 1.05 | S. cerevisiae deletion strains, locus YOR290C, strain snf2, active compounds read low 0.984 | S. cerevisiae deletion strains, locus YOR316C, strain cot1, active compounds read low 1.02 | S. cerevisiae deletion strains, locus YPL051W, strain arl3, active compounds read low 1 | S. cerevisiae deletion strains, locus YPL055C, strain LGE1, active compounds read low 0.993 | S. cerevisiae deletion strains, locus YPL078C, strain atp4, active compounds read low 1.03 | S. cerevisiae deletion strains, locus YPL106C, strain sse1, active compounds read low 1.01 | S. cerevisiae deletion strains, locus YPL240C, strain hsp82, active compounds read low 1 | S. cerevisiae deletion strains, locus YPL241C, strain CIN2, active compounds read low 1.05 | S. cerevisiae deletion strains, locus YPR119W, strain clb2, active compounds read low 1.02 | S. cerevisiae deletion strains, locus YPR141C, strain kar3, active compounds read low 1.02 | S. cerevisiae deletion strains, locus YPR163C, strain tif3, active compounds read low 1.02 | S. cerevisiae deletion strains, locus YPR167C, strain met16, active compounds read low 1.02 | S. cerevisiae deletion strains, strain wtn01, active compounds read low 1.01 | S. cerevisiae strains, strain wild type, active compounds read low 1
